mcGAS RapidFire = mouse cGAS inhibition by mass spec | Q8C6L5 | hit rate 0.18% among 130,000 | AID 1259397 | inhibition, % at 12.5 µM | recombinant mouse cGAS, cGAMP by RapidFire MS;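 active = inhibition of cGAS enzyme activity at or above 60%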;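 note: enzyme stimulated by 45 bp dsDNA with ATP and GTP substrates; cGAMP share of summed cGAMP plus half ATP and half GTP signals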
Target sequence (Q8C6L5 whole entry, looked up): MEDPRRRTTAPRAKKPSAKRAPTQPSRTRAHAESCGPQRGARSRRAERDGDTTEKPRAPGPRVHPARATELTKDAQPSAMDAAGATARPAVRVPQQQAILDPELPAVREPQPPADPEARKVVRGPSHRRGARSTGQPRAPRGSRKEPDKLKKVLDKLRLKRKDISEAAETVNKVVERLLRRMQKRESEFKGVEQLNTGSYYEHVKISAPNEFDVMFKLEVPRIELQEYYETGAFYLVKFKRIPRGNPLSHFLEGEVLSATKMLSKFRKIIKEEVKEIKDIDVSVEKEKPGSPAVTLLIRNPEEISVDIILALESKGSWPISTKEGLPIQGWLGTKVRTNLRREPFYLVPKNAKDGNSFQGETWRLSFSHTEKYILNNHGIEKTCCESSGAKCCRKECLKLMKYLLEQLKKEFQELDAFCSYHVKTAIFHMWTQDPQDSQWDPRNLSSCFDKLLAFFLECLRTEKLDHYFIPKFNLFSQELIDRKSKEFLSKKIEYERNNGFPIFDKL
A number is an active result; ! = not confirmed by another sample. The entries come from a sample that favours hits as a whole.

Results for CC(C)(CNC(=O)C1CCCN(CC(N)=O)C1)N1CCc2ccccc2C1 (stereo unspecified) ?
mcGAS RapidFire: inactive

What do the screens show for `C[N+](C)(C)CCCCCC[N+](C)(C)C`?
mcGAS RapidFire: inactive

What do the screens show for `Cn1c(N)c(C(=O)CSc2nnc(C3CC3)n2C2CC2)c(=O)n(C)c1=O`?
mcGAS RapidFire: inactive

How did COc1cccc2c1C(=O)c1c(O)c3c(c(O)c1C2=O)C[C@@](O)(C(C)=O)C[C@@H]3O[C@H]1C[C@H](N)[C@H](O)[C@H](C)O1 do in these assays?
mcGAS RapidFire: 90.6!

How did COC(=O)c1cc(Br)ccc1S(=O)(=O)N1CCNC(=O)C1 do in these assays?
mcGAS RapidFire: inactive

Results for O=C(NCC1CCCN(Cc2cnc(-c3ccccc3)s2)C1)c1n[nH]c2ccccc12 (stereo unspecified) ?
mcGAS RapidFire: inactive

Results for O=c1cc(CCn2cccn2)nc(-c2ccc(CN3CCC[C@@H]3CO)cc2)[nH]1 ?
mcGAS RapidFire: 89.0

How did Nc1c(-c2ccccc2)cnn1-c1ccc([N+](=O)[O-])cc1 do in these assays?
mcGAS RapidFire: inactive

What do the screens show for `O=C(CCc1ccsc1)Nc1ccnn1Cc1cccs1`?
mcGAS RapidFire: inactive

Results for N[n+]1cnn(CC(=O)c2ccccc2Br)c1 ?
mcGAS RapidFire: 98

Results for COc1cccc2c1C(=O)c1c(O)c3c(c(O)c1C2=O)C[C@@](O)(C(C)=O)C[C@@H]3OC1CC(N)C(O)C(C)O1 (stereo partly specified) ?
mcGAS RapidFire: 93.3

What do the screens show for `COCc1[nH]nc2c1C1(CCSCC1)C(C#N)C(=N)O2` (stereo unspecified)?
mcGAS RapidFire: inactive

How did CC1Sc2ccccc2N(Cc2ccc(F)c(Cl)c2)C1=O (stereo unspecified) do in these assays?
mcGAS RapidFire: inactive

How did COc1cc(/C=c2\sc3nc4cc(Br)cnc4n3c2=O)ccc1O do in these assays?
mcGAS RapidFire: 71.5

Results for CC(=O)Nc1cc(C(=O)C(C#N)c2nc(C(C)C)cs2)ccc1F (stereo unspecified) ?
mcGAS RapidFire: inactive

How did CC(C(=O)Nc1ccccc1)N(C)Cc1ccc(Cl)cc1 (stereo unspecified) do in these assays?
mcGAS RapidFire: inactive

What do the screens show for `CC/C=C(\C)c1c(-c2ccccc2)ncn1CC(O)CO` (stereo unspecified)?
mcGAS RapidFire: inactive

Results for CC(=O)c1c(-c2ccc(Cl)cc2)c2ccccc2n(C)c1=O ?
mcGAS RapidFire: inactive

How did O=C(c1cc(C2CC2)[nH]n1)N(Cc1ccccc1)C1CCS(=O)(=O)C1 (stereo unspecified) do in these assays?
mcGAS RapidFire: inactive

How did CSCCCN1CC[C@H](O)C[C@@H]1C(=O)O do in these assays?
mcGAS RapidFire: inactive

How did CC(C)NC(=O)N1CCCC(OCc2ccc(C(F)(F)F)cc2)C1 (stereo unspecified) do in these assays?
mcGAS RapidFire: inactive

How did Cc1ccc(Cl)cc1N=Cc1nc(-c2ccc(Cl)cc2)oc1O do in these assays?
mcGAS RapidFire: inactive

Results for CC(=O)NC(Cc1ccccc1F)C(=O)N1CCOC(Cc2ccccc2)C1 (stereo unspecified) ?
mcGAS RapidFire: inactive

How did Cc1ccc(N2CC(CNC(=O)CC(C)C)OC2=O)cc1 (stereo unspecified) do in these assays?
mcGAS RapidFire: inactive

What do the screens show for `Cc1c(Cc2ccc(Cl)cc2)c(=O)n2c([nH]c3ccccc32)c1C#N`?
mcGAS RapidFire: inactive

What do the screens show for `O=c1c(O[C@@H]2O[C@H](CO)[C@H](O)[C@H](O)[C@H]2O)c(-c2ccc(O)c(O)c2)oc2cc(O)cc(O)c12`?
mcGAS RapidFire: inactive

Results for Oc1oc(-c2cccc3ccccc23)nc1C=Nc1cccc(F)c1 ?
mcGAS RapidFire: inactive

What do the screens show for `Nc1nc(N2CCCCC2)nc(NCc2ccco2)c1[N+](=O)[O-]`?
mcGAS RapidFire: inactive

Results for O=S(=O)(Nc1cc2c(cc1Cl)OCCO2)c1ccccc1C(F)(F)F ?
mcGAS RapidFire: inactive

How did O=c1c(=Cc2ccccc2I)sc2nc3ccccc3n12 do in these assays?
mcGAS RapidFire: inactive

What do the screens show for `Cn1c(-c2ccccc2)nnc1C(C#N)C(=O)C1CC=CCC1` (stereo unspecified)?
mcGAS RapidFire: inactive

What do the screens show for `NC(Cc1ccc(C(F)(F)F)cc1)c1csc(Nc2ccccn2)n1` (stereo unspecified)?
mcGAS RapidFire: inactive

What do the screens show for `Nc1c2ccccc2nc2ccccc12`?
mcGAS RapidFire: 78!

How did O=S(=O)(c1cccc(Br)c1)N1CCc2ccccc21 do in these assays?
mcGAS RapidFire: inactive

What do the screens show for `COc1ccccc1OC(C)(C)C(=O)N1CCN(C)C(C(=O)O)C1` (stereo unspecified)?
mcGAS RapidFire: 81.9!

How did COCCN(Cc1ccco1)C(=O)CNc1ccccc1Cl do in these assays?
mcGAS RapidFire: inactive

What do the screens show for `COc1cccc2c1C(=O)c1c(O)c3c(c(O)c1C2=O)C[C@@](O)(C(=O)CO)C[C@@H]3O[C@H]1C[C@H](N)[C@@H](O)[C@H](C)O1`?
mcGAS RapidFire: 98.3!

What do the screens show for `CCc1nnc2n1N(C(C)=O)C(c1cccc([N+](=O)[O-])c1)=C(C(C)=O)S2`?
mcGAS RapidFire: inactive

Results for O=C1c2ccccc2C(=O)c2c1ccc(O)c2O ?
mcGAS RapidFire: 85

What do the screens show for `Nc1nncn1C(=O)c1ccc(Br)o1`?
mcGAS RapidFire: 81.6

Results for Cc1cc(NC(=O)CN2CCC(NC(=O)c3ccccc3)CC2)n(-c2ccccc2)n1 ?
mcGAS RapidFire: inactive

Results for Nc1c2c(nc3ccccc13)CCCC2 ?
mcGAS RapidFire: inactive

How did COCCN(Cc1ccco1)S(=O)(=O)Cc1cccc(C)c1 do in these assays?
mcGAS RapidFire: 89

Results for CC1CCCN(C(=O)c2ccc(Br)o2)C1 (stereo unspecified) ?
mcGAS RapidFire: inactive

Results for CCOC(=O)c1cc(Cl)nc(Cl)c1C ?
mcGAS RapidFire: inactive

Results for O=c1c(N=Nc2cccc([N+](=O)[O-])c2)c(-c2ccccc2)[nH]n1-c1ccccc1 ?
mcGAS RapidFire: inactive

Results for N#CC(=Cc1ccc(Br)cc1)c1nnc2n1CCCCC2 ?
mcGAS RapidFire: 60

What do the screens show for `COc1cccc(CC(=O)NC2CCN(C(=O)c3cn(-c4ccccc4)nn3)CC2)c1`?
mcGAS RapidFire: inactive

How did CN(c1ccccc1)S(=O)(=O)c1cccc(C(=O)NC(C)(C)C)c1 do in these assays?
mcGAS RapidFire: inactive

Results for CC(Nc1ccc(Cl)cc1Cl)C(=O)O (stereo unspecified) ?
mcGAS RapidFire: inactive

How did CC1CCC(=O)N1c1ccc(-n2cnnc2)cc1 (stereo unspecified) do in these assays?
mcGAS RapidFire: inactive

Results for COc1ccc(OC)c(S(=O)(=O)N2CCN(C(=O)CCCc3cccs3)CC2)c1 ?
mcGAS RapidFire: inactive

How did Cn1cnnc1CNC(=O)Cc1cc(Cl)ccc1Cl do in these assays?
mcGAS RapidFire: inactive

Results for O=C(NC1(c2ccc(F)cc2)CCCC1)c1cccs1 ?
mcGAS RapidFire: inactive

How did N#CC(=Cc1ccccc1Cl)S(=O)(=O)c1ccccc1 do in these assays?
mcGAS RapidFire: inactive

How did Cc1ccc([N+](=O)[O-])cc1NC(=O)c1c(-c2ccccc2Cl)noc1C do in these assays?
mcGAS RapidFire: inactive

How did Cc1nnc(NCC2(N3CCOCC3)CCCCC2)c(C#N)c1C do in these assays?
mcGAS RapidFire: inactive

Results for O=C(c1ccc2oc(Cc3ccccc3)nc2c1)N1CCCCCCC1 ?
mcGAS RapidFire: inactive

Results for COc1ccc(C(C)NCC(O)COc2ccc(Cl)cc2Cl)cc1F (stereo unspecified) ?
mcGAS RapidFire: inactive

Results for NC(Cc1ccc(C(F)(F)F)cc1)c1csc(Nc2cnccn2)n1 (stereo unspecified) ?
mcGAS RapidFire: inactive

Results for Cc1nc2c3ccccc3ncn2n1 ?
mcGAS RapidFire: inactive

What do the screens show for `O=C1OCCC1Sc1nnc(N2CCCC2)n1-c1ccccc1Cl` (stereo unspecified)?
mcGAS RapidFire: inactive

How did CCCOC1CCCN(c2cc(CCN)nc(C)n2)C1 (stereo unspecified) do in these assays?
mcGAS RapidFire: 97

Results for COc1cccc(C(=O)CN2C(=O)NC3(CCCc4ccccc43)C2=O)c1 (stereo unspecified) ?
mcGAS RapidFire: inactive

Results for CCCc1nnc(Cl)n1-c1cccc2ncccc12 ?
mcGAS RapidFire: inactive
